From PubChem BioAssay
“And” between values parts separate entries of the source, which are not always exact repeats. Identical values can stand only once. Some compounds were tested as several samples or in several runs, with calls that do not always agree. The source made the active and inactive calls.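 How the source made its calls, unless noted: active means thallium flux through the channel raised or lowered by more than 3 SD from vehicle-only wells, actives on both sides; inactive means the rest.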

What was measured:
[1] = stimulators of nuclear beta-catenin in C2C12, primary screen, imaging, WNT3A-conditioned medium, mouse C2C12, NPC library (AID 1117326; in the data active means nuclear beta-catenin stimulation mostly above about 4.2%, no sharp cut-off; inactive means mostly below about 10%); settings: stronger effect = higher value
[2] = stimulators of insulin release from INS-1E, primary screen, cell-based, 5 mM glucose, NPC library (AID 1117329;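 active means compound raises insulin release from rat beta cells at 5 mM glucose, no numeric limit stated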); settings: rat INS-1E insulin secretion, at 10 µM, stronger effect = higher value
[3] = growth inhibition of GSK3B-pretreated HCT116 cells – cell-based, CellTiter-Glo, 0.2 to 20 µM (AID 1117336;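 active means compounds lowering colon cancer cell viability after pretreatment blocking the GSK3B kinase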); settings: HCT116 viability after GSK3B inhibitor, at 20 µM, stronger effect = higher value
[4] = inhibition of endothelial tube formation, primary screen, imaging, VEGF stimulated, CD31 staining, tube area, NPC library (AID 1117340;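 active means compound that reduces growth-factor-driven endothelial tube area in a mixed cell culture, no cutoff stated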); settings: VEGF-stimulated ADSC/ECFC co-culture, at 10 µM, stronger effect = higher value
[5] = glucagon-like peptide 1 release enhancers, primary assay, NCI-H716 cell line, NPC library (AID 1117341;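 active means compound raises GLP1 secretion from the human gut endocrine cells, with no numeric limit stated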); settings: NCI-H716 cells, at 10 µM, stronger effect = higher value
[6] = HCT116 colon cancer cell growth inhibition, primary screen, CellTiter-Glo luminescence, NPC library (AID 1117342;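 active means compounds that lower survival of HCT116 colon cancer cells in the luminescence readout, no numeric limit stated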); settings: at 20 µM (top of the series)
[7] = CellTiter-Glo luminescent readout of SW480 viability loss, NPC library primary (AID 1117343;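 active means compounds that lower viability of the colon cancer cells in the luminescence readout, with no numeric limit stated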); settings: CellTiter-Glo luminescence; at 20 µM (top of the series)
[8] = decreased DLD-1 cellular survival, CellTiter-Glo luminescent readout, NPC compound collection, primary HTS (AID 1117346;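 active means compounds that lower survival of DLD-1 colon cancer cells in the luminescence readout, no cutoff given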); settings: DLD-1 viability, CellTiter-Glo luminescence; at 20 µM (top of the series)
[9] = molecular target: 6-phosphogluconate dehydrogenase, decarboxylating (Homo sapiens) (UniProt P52209); experiment: 6PGD enzyme inhibitors, primary screen, biochemical, human, recombinant enzyme, NADPH absorbance (AID 1159550;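 active means at least 20% inhibition of 6-phosphogluconate dehydrogenase activity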); settings: recombinant 6PGD, NADPH absorbance 341 nm; at 10 µM; stronger effect = higher value
Chain of 6-phosphogluconate dehydrogenase, decarboxylating (Homo sapiens) (P52209 whole entry, looked up): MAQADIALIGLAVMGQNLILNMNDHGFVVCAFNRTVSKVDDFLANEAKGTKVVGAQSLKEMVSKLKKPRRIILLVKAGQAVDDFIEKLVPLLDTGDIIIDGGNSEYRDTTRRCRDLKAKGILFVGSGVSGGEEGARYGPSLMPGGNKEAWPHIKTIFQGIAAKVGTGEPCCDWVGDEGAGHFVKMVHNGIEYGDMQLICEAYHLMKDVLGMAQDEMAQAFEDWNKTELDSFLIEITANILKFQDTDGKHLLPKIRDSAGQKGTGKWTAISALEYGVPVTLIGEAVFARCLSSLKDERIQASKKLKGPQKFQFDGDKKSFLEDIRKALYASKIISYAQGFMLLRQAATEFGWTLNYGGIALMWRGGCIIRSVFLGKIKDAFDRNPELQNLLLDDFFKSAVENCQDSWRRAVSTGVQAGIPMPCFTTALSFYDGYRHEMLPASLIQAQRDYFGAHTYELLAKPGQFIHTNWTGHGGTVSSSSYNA

[10] = differential killing of epithelial or mesenchymal cells, primary screen, imaging, PC-3E GFP, TEM4-18 mCherry, co-culture (AID 1345086;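 active means compounds killing one labelled cell type while sparing the other, by normalised counts and ratio limits, not self-fluorescent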;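 on all read-outs here: cells exposed to compound for 72 h before imaging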;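 on red/green cell ratio (normalised): normalised mesenchymal count divided by normalised epithelial count so high means epithelial killing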); settings: imaging cell counts, at 1 µM; for red/green cell ratio (normalised): actives lie on both sides, counts scaled to control wells, 1 = unselective
[11] = survival rescue of mitochondrial mutant cells in low glucose, primary screen, MELAS cybrids, Rieske KO mouse fibroblasts, CellTiter-Glo (AID 1508586;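 active means mean z-score across replicates of 1.96 or higher in either the MELAS or the Rieske mutant cell line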;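 further: z relative to plate mean and SD of compound and empty wells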)
F380Y = experiment: modulators of BK channel variants, profiling panel, selectivity assay, cell-based, U2OS BacMam, thallium flux, beta subunits (AID 1259406); settings: at 30 µM;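 further: initial slope of Thallos dye fluorescence rise after thallium is added; log ratio against the mean of 0.3% DMSO vehicle wells on the same plate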
F380Y/beta1 = experiment: as above; settings: at 30 µM
F380Y/beta2Delta = experiment: as above; settings: at 30 µM
F380Y/beta4 = experiment: as above; settings: at 30 µM
[12] = molecular target: Calcium-activated potassium channel subunit alpha-1 (Homo sapiens) + Leucine-rich repeat-containing protein 26 (Homo sapiens) (UniProt Q12791+Q2I0M4); experiment: as above; settings: F380Y/Slo1WT/gamma1, at 30 µM
Chain of Calcium-activated potassium channel subunit alpha-1 (Homo sapiens) + Leucine-rich repeat-containing protein 26 (Homo sapiens) (Q2I0M4 whole entry, looked up, one chain of several): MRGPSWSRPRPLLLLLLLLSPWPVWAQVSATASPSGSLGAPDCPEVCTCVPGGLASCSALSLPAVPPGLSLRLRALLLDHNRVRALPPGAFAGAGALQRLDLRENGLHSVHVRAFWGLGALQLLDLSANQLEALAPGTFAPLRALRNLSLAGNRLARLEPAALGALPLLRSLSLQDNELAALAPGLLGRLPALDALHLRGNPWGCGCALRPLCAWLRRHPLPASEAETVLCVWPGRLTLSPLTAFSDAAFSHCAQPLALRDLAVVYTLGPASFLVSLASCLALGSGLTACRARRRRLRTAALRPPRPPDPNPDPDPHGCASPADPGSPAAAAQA

R275C = experiment: as above; settings: at 30 µM
R275C/beta1 = experiment: as above; settings: at 30 µM
[13] = sensitizers of A549 cells to miR-34 induction, primary screen, imaging, A549 dox-inducible miR-34, nuclei and caspase counts (AID 1347080;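 active means compounds whose cell count with miR-34 switched on is under 0.7 times the count with it off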); settings: A549 miR-34 inducible, Hoechst nuclei count, 48 h; stronger effect = lower value; cell number ratio, induced over uninduced
[14] = measured here: epithelial PC-3E GFP cell survival
[15] = measured here: mesenchymal TEM4-18 mCherry cell survival
[16] = MELAS cybrid survival, CellTiter-Glo 48 h, stronger effect = higher value
[17] = Rieske KO mouse fibroblast survival, CellTiter-Glo 72 h

CC[N+](C)(C)c1cccc(O)c1
nuclear beta-catenin stimulation ([1]; at 10 µM): -1.7% (inactive)
nuclear beta-catenin stimulation ([1]; stimulation, at 2 µM): 0.9%
insulin secretion stimulation [2]: 0% (inactive)
viability decrease [3]: -29% (inactive)
tube area decrease [4]: -7.4% (inactive)
GLP1 secretion stimulation [5]: 0.7% (inactive)
inhibition of viability [6]: -0.1% (inactive)
viability decrease (inhibition) [7]: -11.1% (inactive)
viability decrease (inhibition) [8]: -13.2% (inactive)
inhibition [9]: -4.48% (inactive)
red/green cell ratio (normalised) [10]: 1.2 (inactive)
normalised cell number [10, 14]: 0.65
normalised cell number [10, 15]: 0.78
z-score [11, 16]: -0.344 (inactive)
z-score [11, 17]: 0.198
log fold change Tl+ flux (F380Y): 0.0242 (inactive)
log fold change Tl+ flux (F380Y/beta1): -0.0227 (inactive)
log fold change Tl+ flux (F380Y/beta2Delta): 0.0329 (inactive)
log fold change Tl+ flux (F380Y/beta4): 0.00778 (inactive)
log fold change Tl+ flux [12]: -0.0327 (inactive)
log fold change Tl+ flux (R275C): 0.00231 (inactive)
log fold change Tl+ flux (R275C/beta1): -0.022 (inactive)

O=C1NC(=O)C(c2ccccc2)(c2ccccc2)N1
nuclear beta-catenin stimulation ([1]; at 10 µM): 0.1% (inactive)
nuclear beta-catenin stimulation ([1]; stimulation, at 2 µM): 0.8%
insulin secretion stimulation [2]: -0.3% (inactive)
viability decrease [3]: 7% (inactive)
tube area decrease [4]: -8.6% (inactive)
GLP1 secretion stimulation [5]: 3.3% (inactive)
inhibition of viability [6]: 0.15% (inactive)
viability decrease (inhibition) [7]: 45.8% (inactive)
viability decrease (inhibition) [8]: -0.3% (inactive)
inhibition [9]: 6.59% (inactive)
red/green cell ratio (normalised) [10]: 0.93 (inactive)
normalised cell number [10, 14]: 1.07
normalised cell number [10, 15]: 0.99
z-score [11, 16]: 2.18 (active) and -0.393 (inactive)
z-score [11, 17]: -1.75 and 0.128
log fold change Tl+ flux (F380Y): 0.0665 (inactive)
log fold change Tl+ flux (F380Y/beta1): 0.0354 (inactive)
log fold change Tl+ flux (F380Y/beta2Delta): -0.01 (inactive)
log fold change Tl+ flux (F380Y/beta4): 0.0289 (inactive)
log fold change Tl+ flux [12]: -0.0118 (inactive)
log fold change Tl+ flux (R275C): -0.00405 (inactive)
log fold change Tl+ flux (R275C/beta1): -0.0211 (inactive)

CN(C)CCOC(C)(c1ccccc1)c1ccccn1 (stereo not given)
nuclear beta-catenin stimulation ([1]; at 10 µM): 1.1% (inactive)
nuclear beta-catenin stimulation ([1]; stimulation, at 2 µM): -0.9%
insulin secretion stimulation [2]: 11.2% (inactive)
viability decrease [3]: 7.4% (inactive)
tube area decrease [4]: -15.5% (inactive)
GLP1 secretion stimulation [5]: 1% (inactive)
inhibition of viability [6]: 22.7% (inactive)
viability decrease (inhibition) [7]: 28.1% (inactive)
viability decrease (inhibition) [8]: -4.8% (inactive)
inhibition [9]: 1.67% (inactive)
red/green cell ratio (normalised) [10]: 1.11 (inactive)
normalised cell number [10, 14]: 1.38
normalised cell number [10, 15]: 1.53
z-score [11, 16]: 0.438 (inactive) and -0.212 (inactive) and 0.265 (inactive)
z-score [11, 17]: -0.4 and -0.135 and 0.109
log fold change Tl+ flux (F380Y): -0.0291 (inactive)
log fold change Tl+ flux (F380Y/beta1): -0.0273 (inactive)
log fold change Tl+ flux (F380Y/beta2Delta): -0.0218 (inactive)
log fold change Tl+ flux (F380Y/beta4): 0.0181 (inactive)
log fold change Tl+ flux [12]: -0.0144 (inactive)
log fold change Tl+ flux (R275C): -0.00524 (inactive)
log fold change Tl+ flux (R275C/beta1): -0.0059 (inactive)

Cc1ccc(S(=O)(=O)NC(=O)NN2CCCCCC2)cc1
nuclear beta-catenin stimulation ([1]; at 10 µM): 0.5% (inactive)
nuclear beta-catenin stimulation ([1]; stimulation, at 2 µM): -0.9%
insulin secretion stimulation [2]: 60.9% (active)
viability decrease [3]: -7% (inactive)
tube area decrease [4]: -13.2% (inactive)
GLP1 secretion stimulation [5]: 1.4% (inactive)
inhibition of viability [6]: -14.9% (inactive)
viability decrease (inhibition) [7]: -1.7% (inactive)
viability decrease (inhibition) [8]: 4.8% (inactive)
inhibition [9]: 16.2% (inactive)
red/green cell ratio (normalised) [10]: 1.04 (inactive)
normalised cell number [10, 14]: 1.09
normalised cell number [10, 15]: 1.13
z-score [11, 16]: -0.943 (inactive) and -0.476 (inactive)
z-score [11, 17]: -0.174 and -0.295
log fold change Tl+ flux (F380Y): -0.0421 (inactive)
log fold change Tl+ flux (F380Y/beta1): 0.00805 (inactive)
log fold change Tl+ flux (F380Y/beta2Delta): -0.0238 (inactive)
log fold change Tl+ flux (F380Y/beta4): -0.0504 (inactive)
log fold change Tl+ flux [12]: 0.0367 (inactive)
log fold change Tl+ flux (R275C): -0.0622 (inactive)
log fold change Tl+ flux (R275C/beta1): -0.00502 (inactive)

CC(C)NCC(O)c1cc(O)cc(O)c1 (stereo not given)
nuclear beta-catenin stimulation ([1]; at 10 µM): 1.6% (inactive)
nuclear beta-catenin stimulation ([1]; stimulation, at 2 µM): 0.9%
insulin secretion stimulation [2]: 1.2% (inactive)
viability decrease [3]: 6% (inactive)
tube area decrease [4]: 3.6% (inactive)
GLP1 secretion stimulation [5]: 2.2% (inactive)
inhibition of viability [6]: -11.2% (inactive)
viability decrease (inhibition) [7]: -1.6% (inactive)
viability decrease (inhibition) [8]: -9.9% (inactive)
inhibition [9]: -6.42% (inactive)
red/green cell ratio (normalised) [10]: 1.18 (inactive)
normalised cell number [10, 14]: 1.02
normalised cell number [10, 15]: 1.2
fold change [13]: 1.13 (inactive) and 0.914 (inactive) and 0.836 (inactive)
z-score [11, 16]: 0.509 (inactive)
z-score [11, 17]: 0.459
log fold change Tl+ flux (F380Y): -0.0466 (inactive)
log fold change Tl+ flux (F380Y/beta1): 0.0393 (inactive)
log fold change Tl+ flux (F380Y/beta2Delta): 0.0418 (inactive)
log fold change Tl+ flux (F380Y/beta4): -0.0531 (inactive)
log fold change Tl+ flux [12]: 0.0135 (inactive)
log fold change Tl+ flux (R275C): 0.0473 (inactive)
log fold change Tl+ flux (R275C/beta1): -0.038 (inactive)

CC(=O)Nc1nnc(S(N)(=O)=O)s1
nuclear beta-catenin stimulation ([1]; at 10 µM): 0.1% (inactive)
nuclear beta-catenin stimulation ([1]; stimulation, at 2 µM): -0.2%
insulin secretion stimulation [2]: -1.1% (inactive)
viability decrease [3]: -1.8% (inactive)
tube area decrease [4]: -16.7% (inactive)
GLP1 secretion stimulation [5]: 1.4% (inactive)
inhibition of viability [6]: 1.7% (inactive)
viability decrease (inhibition) [7]: 31.5% (inactive)
viability decrease (inhibition) [8]: 6.2% (inactive)
inhibition [9]: -4.83% (inactive)
red/green cell ratio (normalised) [10]: 1.26 (inactive)
normalised cell number [10, 14]: 0.92
normalised cell number [10, 15]: 1.17
z-score [11, 16]: -0.627 (inactive)
z-score [11, 17]: 0.11
log fold change Tl+ flux (F380Y): 0.0439 (inactive)
log fold change Tl+ flux (F380Y/beta1): 0.0405 (inactive)
log fold change Tl+ flux (F380Y/beta2Delta): 0.0368 (inactive)
log fold change Tl+ flux (F380Y/beta4): 0.0426 (inactive)
log fold change Tl+ flux [12]: -0.0199 (inactive)
log fold change Tl+ flux (R275C): 0.0184 (inactive)
log fold change Tl+ flux (R275C/beta1): -0.00169 (inactive)

NC(=O)N1c2ccccc2C=Cc2ccccc21
nuclear beta-catenin stimulation ([1]; at 10 µM): 1% (inactive)
nuclear beta-catenin stimulation ([1]; stimulation, at 2 µM): 0.9%
insulin secretion stimulation [2]: -1.9% (inactive)
viability decrease [3]: -2.95% (inactive)
tube area decrease [4]: 0.8% (inactive)
GLP1 secretion stimulation [5]: 4.4% (inactive)
inhibition of viability [6]: -18.7% (inactive)
viability decrease (inhibition) [7]: 20.2% (inactive)
viability decrease (inhibition) [8]: -3.3% (inactive)
inhibition [9]: 4.77% (inactive)
red/green cell ratio (normalised) [10]: 0.88 (inactive)
normalised cell number [10, 14]: 1.19
normalised cell number [10, 15]: 1.04
z-score [11, 16]: 2.18 (active) and 0.491 (inactive) and -0.759 (inactive)
z-score [11, 17]: -0.583 and -0.0689 and -0.563
log fold change Tl+ flux (F380Y): -0.0389 (inactive)
log fold change Tl+ flux (F380Y/beta1): -0.00275 (inactive)
log fold change Tl+ flux (F380Y/beta2Delta): -0.0114 (inactive)
log fold change Tl+ flux (F380Y/beta4): -0.00351 (inactive)
log fold change Tl+ flux [12]: -0.0331 (inactive)
log fold change Tl+ flux (R275C): 0.0472 (inactive)
log fold change Tl+ flux (R275C/beta1): 0.00405 (inactive)
